Among the data in the supplement of paper PMC7393113 are mitochondrial superoxide values, retold here.

Counter-ions that a name gives are not always drawn. ± gives the standard deviation of the averaged measurements.

The test system of the assay is iBMDM (immortalised mouse bone-marrow-derived macrophages), LPS-stimulated. In words: mitochondrial superoxide (MitoSOX fluorescence) fold increase over unstimulated control; higher = more LPS-induced mitochondrial ROS (less inhibition). The settings on record: inhibitor concentration: 500 nM, LPS: 100 ng/ml. The essentials:
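Immortalised mouse bone-marrow-derived macrophages in black 96-well plates were kept in phenol-red-free 1% FCS/DMEM for 20 h, pretreated 30 min with kinase inhibitors (500 nM), loaded with 1 μM MitoSox for 10 min and then given LPS (100 ng/ml). Fluorescence at excitation/emission 510/580 nm was read on a ClarioStar plate reader every 60 min for 4 h, with wells in triplicate. Mitochondrial superoxide is given as fold induction over untreated macrophages, averaged across replicates.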

`CC(C)(C)NS(=O)(=O)c1cncc(-c2cc(F)c3nc(N)nn3c2)c1`: the mitochondrial superoxide came out at 1.09 ± 0.021 (time after LPS: 1 h), 1.18 ± 0.038 (time after LPS: 2 h) and 1.31 ± 0.064 (time after LPS: 4 h).

In the case of `CNC(=O)c1cccc(-c2ccc3c(N4CCOC[C@@H]4C)nc(N4CCOC[C@@H]4C)nc3n2)c1`, the mitochondrial superoxide (time after LPS: 1 h) was found to be 1.18 ± 0.058, the mitochondrial superoxide (time after LPS: 2 h) was determined as 1.46 ± 0.074 and the mitochondrial superoxide (time after LPS: 4 h) came out at 1.66 ± 0.1.

With `O=C(c1ccc(/C=C/c2n[nH]c3ccccc23)cc1)N1CCNCC1`, the mitochondrial superoxide reads like this: (time after LPS: 1 h) 1.09 ± 0.063; (time after LPS: 2 h) 1.19 ± 0.067; (time after LPS: 4 h) 1.33 ± 0.035.

Turning to `COC(=O)c1ccc2c(C(=Nc3ccc(N(C)C(=O)CN4CCN(C)CC4)cc3)c3ccccc3)c(O)[nH]c2c1` [Nintedanib (BIBF 1120)], the mitochondrial superoxide (time after LPS: 1 h) is 1.43 ± 0.015, the mitochondrial superoxide (time after LPS: 2 h) came out at 1.5 ± 0.056 and the mitochondrial superoxide (time after LPS: 4 h) amounted to 1.72 ± 0.037.

With `CN(C)CCOc1ccc(-c2nc(-c3ccncc3)c(-c3ccc4c(c3)CC/C4=N\O)[nH]2)cc1`, the mitochondrial superoxide was 1.07 ± 0.036 (time after LPS: 1 h), 1.15 ± 0.075 (time after LPS: 2 h) and 1.31 ± 0.083 (time after LPS: 4 h).

Turning to `Cc1[nH]c(/C=C2\C(=O)Nc3ccc(S(=O)(=O)N(C)c4cccc(Cl)c4)cc32)c(C)c1C(=O)N1CCN(C)CC1`, the mitochondrial superoxide runs as follows: (time after LPS: 1 h) 1.33 ± 0.11; (time after LPS: 2 h) 1.4 ± 0.15; (time after LPS: 4 h) 1.67 ± 0.27.

As for `Cc1cc(C)c(/C=C2\C(=O)Nc3ccccc32)[nH]1` [Semaxanib (SU5416)], the mitochondrial superoxide is 1.19 ± 0.012 (time after LPS: 1 h), 1.22 ± 0.029 (time after LPS: 2 h) and 1.3 ± 0.039 (time after LPS: 4 h).

Regarding `O=S(=O)(c1cccc2cnccc12)N1CCCNCC1` [Fasudil (HA-1077) HCl], the mitochondrial superoxide was 1.03 ± 0.023 (time after LPS: 1 h), 1.12 ± 0.041 (time after LPS: 2 h) and 1.31 ± 0.029 (time after LPS: 4 h).

For `CC1(COc2ccc3c(c2)ncn3-c2ccc3cccc(N4CCC(N)CC4)c3n2)COC1`, the mitochondrial superoxide was 1.04 ± 0.1 (time after LPS: 1 h), 1.42 ± 0.11 (time after LPS: 2 h) and 1.66 ± 0.13 (time after LPS: 4 h).

Regarding `Oc1cccc(-c2nc(N3CCOCC3)c3oc4ncccc4c3n2)c1`, the mitochondrial superoxide (time after LPS: 1 h) is 1.61 ± 0.025, the mitochondrial superoxide (time after LPS: 2 h) amounted to 1.62 ± 0.03 and the mitochondrial superoxide (time after LPS: 4 h) was found to be 1.685 ± 0.012.

`COc1cc(N2CCC(N)CC2)ccc1Nc1ncc(Cl)c(-c2c[nH]c3ccccc23)n1`: the mitochondrial superoxide is 1.21 ± 0.018 (time after LPS: 1 h), 1.27 ± 0.025 (time after LPS: 2 h) and 1.36 ± 0.057 (time after LPS: 4 h).

Consider `CNC(=O)Nc1ccc(-c2nc(N3CC4CCC(C3)O4)c3cnn(C4CCC5(CC4)OCCO5)c3n2)cc1`, for which the mitochondrial superoxide runs as follows: (time after LPS: 1 h) 1.26 ± 0.075; (time after LPS: 2 h) 1.45 ± 0.028; (time after LPS: 4 h) 1.58 ± 0.024.

On to `CCN(CC)CCNC(=O)c1c(C)[nH]c(/C=C2\C(=O)Nc3ccc(F)cc32)c1C` [Sunitinib Malate], for which the mitochondrial superoxide is, setting by setting: (time after LPS: 1 h) 1.61 ± 0.057; (time after LPS: 2 h) 1.73 ± 0.072; (time after LPS: 4 h) 1.7 ± 0.099.

On to `Cc1cnc(Nc2ccc(OCCN3CCCC3)cc2)nc1Nc1cccc(S(=O)(=O)NC(C)(C)C)c1`, for which the mitochondrial superoxide was found to be 1.18 ± 0.14 (time after LPS: 1 h), 1.33 ± 0.21 (time after LPS: 2 h) and 1.42 ± 0.22 (time after LPS: 4 h).

In the case of `CO[C@H]1C[C@@H]2CC[C@@H](C)[C@@](O)(O2)C(=O)C(=O)N2CCCC[C@H]2C(=O)O[C@H]([C@H](C)C[C@@H]2CC[C@@H](OC(=O)C(C)(CO)CO)[C@H](OC)C2)CC(=O)[C@H](C)/C=C(\C)[C@@H](O)[C@@H](OC)C(=O)[C@H](C)C[C@H](C)/C=C/C=C/C=C/1C`, the mitochondrial superoxide (time after LPS: 1 h) is 1.55 ± 0.051, the mitochondrial superoxide (time after LPS: 2 h) was determined as 1.65 ± 0.098 and the mitochondrial superoxide (time after LPS: 4 h) amounted to 1.75 ± 0.089.

`CCCCOc1c(C(=O)c2c(F)cc(C)cc2F)c[nH]c2nncc1-2`: the mitochondrial superoxide amounted to 1.16 ± 0.027 (time after LPS: 1 h), 1.25 ± 0.066 (time after LPS: 2 h) and 1.37 ± 0.036 (time after LPS: 4 h).

`Cn1c(Nc2ccc(C(F)(F)F)cc2)nc2cc(Oc3ccnc(-c4ncc(C(F)(F)F)[nH]4)c3)ccc21`: the mitochondrial superoxide is, setting by setting: (time after LPS: 1 h) 1.13 ± 0.08; (time after LPS: 2 h) 1.2 ± 0.097; (time after LPS: 4 h) 1.33 ± 0.066.

Take `Clc1ccc(Nc2nnc(Cc3ccncc3)c3ccccc23)cc1` [Vatalanib (PTK787) 2HCl]: the mitochondrial superoxide reads like this: (time after LPS: 1 h) 1.42 ± 0.075; (time after LPS: 2 h) 1.5 ± 0.09; (time after LPS: 4 h) 1.53 ± 0.057.

For the compound `CCOc1cc2ncc(C#N)c(Nc3ccc(F)c(Cl)c3)c2cc1NC(=O)/C=C/CN(C)C` [Pelitinib (EKB-569)], the mitochondrial superoxide is 1.2 ± 0.018 (time after LPS: 1 h), 1.21 ± 0.049 (time after LPS: 2 h) and 1.32 ± 0.032 (time after LPS: 4 h).

With `COc1ccc(S(=O)(=O)N(C(C)=O)c2ccccc2/C=C/c2cc[n+]([O-])cc2)cc1`, the mitochondrial superoxide by setting is: (time after LPS: 1 h) 1.15 ± 0.035; (time after LPS: 2 h) 1.17 ± 0.058; (time after LPS: 4 h) 1.32 ± 0.05.

With `C#Cc1cccc(Nc2ncnc3cc(OC)c(OCCCCCCC(=O)NO)cc23)c1`, the mitochondrial superoxide by setting is: (time after LPS: 1 h) 1.189 ± 0.011; (time after LPS: 2 h) 1.2 ± 0.047; (time after LPS: 4 h) 1.22 ± 0.051.

For the compound `O=C1C(c2c(O)[nH]c3ccccc23)=Nc2ccccc21` [Indirubin], the mitochondrial superoxide is, setting by setting: (time after LPS: 1 h) 1.22 ± 0.026; (time after LPS: 2 h) 1.34 ± 0.073; (time after LPS: 4 h) 1.42 ± 0.048.

Turning to `Cc1ccc(S(=O)(=O)Nc2nc3ccccc3nc2Nc2ccc3nsnc3c2)cc1`, the mitochondrial superoxide runs as follows: (time after LPS: 1 h) 1.4 ± 0.089; (time after LPS: 2 h) 1.48 ± 0.091; (time after LPS: 4 h) 1.56 ± 0.041.

Regarding `CC(=O)Nc1nc(C)c(-c2ccc(Cl)c(S(=O)(=O)NCCO)c2)s1`, the mitochondrial superoxide amounted to 1.02 ± 0.067 (time after LPS: 1 h), 1.15 ± 0.03 (time after LPS: 2 h) and 1.23 ± 0.048 (time after LPS: 4 h).

`NC(=O)c1cnc(N[C@@H]2CCCC[C@@H]2N)nc1Nc1cccc(-n2nccn2)c1`: the mitochondrial superoxide is, setting by setting: (time after LPS: 1 h) 1.38 ± 0.058; (time after LPS: 2 h) 1.57 ± 0.08; (time after LPS: 4 h) 1.71 ± 0.11.

Regarding `COc1ccc(-c2ccc3ncc4c(c3c2)n(-c2ccc(N3CCNCC3)c(C(F)(F)F)c2)c(=O)n4C)cn1`, the mitochondrial superoxide (time after LPS: 1 h) is 1.1 ± 0.041, the mitochondrial superoxide (time after LPS: 2 h) worked out at 1.27 ± 0.078 and the mitochondrial superoxide (time after LPS: 4 h) was found to be 1.49 ± 0.077.

Turning to `CNC(=O)c1cc(Oc2ccc(NC(=O)Nc3ccc(Cl)c(C(F)(F)F)c3)cc2)ccn1` [Sorafenib Tosylate], the mitochondrial superoxide by setting is: (time after LPS: 1 h) 1.6 ± 0.039; (time after LPS: 2 h) 1.68 ± 0.099; (time after LPS: 4 h) 1.73 ± 0.077.

As for `NC1(Cc2ccc(Cl)cc2)CCN(c2ncnc3[nH]ccc23)CC1`, the mitochondrial superoxide is, setting by setting: (time after LPS: 1 h) 1.31 ± 0.037; (time after LPS: 2 h) 1.43 ± 0.058; (time after LPS: 4 h) 1.68 ± 0.021.
